# Results taken from PubChem BioAssay (NCI).
# The panel holds about 83,000 compounds, 20% with a hit somewhere; the sample as a whole holds those more often.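 Assay: single dose, 48 h. Readout: percent growth (0 = no net growth; negative = cell death). Active: <10.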 Active and inactive are the calls of the source.
# Test system: SK-MEL-2 melanoma
# Assay: NCI-60 one-dose screen, 48 h (100 = growth as untreated, 0 = no growth, -100 = all killed)
# Details: 10 µM unless noted
row,Structure (SMILES),growth
1,NC(=O)C(=O)c1ccccc1NC=O,112% (inactive)
2,N#Cc1c(-c2ccccc2)[nH]c2ncc(-c3ccccc3)n2c1=O,72.9% (inactive)
3,O=S(=O)(Nc1cc(Cl)ccc1Cl)c1ccc(-c2cnc(C3CC3)o2)cc1,39% (inactive)
4,COc1cc(C2CC(c3ccc(Nc4nc(Nc5ccc(Cl)cc5)nc(Nc5ccc(Cl)cc5)n4)cc3)=NN2C(C)=O)cc(OC)c1OC (stereo not drawn),80.4% (inactive)
5,N#Cc1c(-c2ccc(Cl)cc2)c(C#N)c2c(C#N)c(N)nn2c1N,93.1% (inactive)
6,CC(=O)N1N=C(c2ccc(Nc3nc(Nc4ccccc4)nc(Nc4ccccc4)n3)cc2)CC1c1cccc([N+](=O)[O-])c1 (stereo not drawn),60.6% (inactive)
7,N#CC1=C(c2ccccc2)Nc2c(c(-c3ccc(Cl)cc3)nn2-c2ccccc2)C12C(=O)Nc1ccc(Cl)cc12 (stereo not drawn),94.8% (inactive)
8,O=C(Nc1nc2ccc(C(=O)N3CCN(/C=C/c4ccccc4)CC3)cc2s1)c1ccc(NCCc2ccccc2)c([N+](=O)[O-])c1,87.6% (inactive)
9,Cc1ccc(/C=C2\COc3ccc(O)cc3C2=O)cc1,117% (inactive)
10,CCNCCNc1cc(C2CCCCC2)c(C#N)c2nc3ccccc3n12,23.2% (inactive)
11,Nc1c(C(=O)Nc2ccncc2)sc2nc3c(cc12)C(O)CCC3 (stereo not drawn),97.4% (inactive)
12,C=CCN=c1sc2c(n1NC(=O)c1cc3ccc1CCc1ccc(cc1)CC3)C(=O)c1ccccc1C2=O,-17.3% (active)
13,Cc1nc2sc(C(=O)Nc3cccc(Br)c3)c(N)c2cc1C(O)c1ccccc1 (stereo not drawn),47.2% (inactive)
